The assay in a line: MDA-MB-231 cell growth inhibition, dose response, cytotoxicity control for RAD54 inhibitor project, CellTiter-Glo luminescence, cherry-pick (AID 651692).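 Note: more negative values mean stronger loss of viable cell signal.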 In general terms: Cellular ATP, detected with luciferase, serves as a proxy for viable cell number.

Entries with a potency or affinity are not part of this list. The source made the active and inactive calls.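 Rule for the calls: active = fitted half-maximal concentration for loss of cell signal no higher than twice the top valid tested concentration; inconclusive = flat curve at 30 to 70% inhibition, or poor fit; inactive = flat within 30%, signal rise, or potency above limit.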

`CN(C)CCNC(=O)c1cccc(-c2cnc3c(NC=O)cc(-c4ccc(C(=O)N5CCOCC5)cc4)cn23)c1`: the outcome was inactive. Consider `CCc1nc(Nc2ccncc2)c2oc3ccccc3c2n1`, for which the molecule was called inactive. In the case of `Cc1cc(N2CCN(C)CC2)nc2ccc(NC(=S)NCCCN3CCN(C)CC3)cc12`, the molecule was called inactive. In the case of `COc1cc2nc(Nc3ccc(F)cc3)nc(N)c2cc1OC` it was “inactive”; in that of `COc1ncccc1-c1cc2nc(NCCCN(C)C)n(C)c(=O)c2s1`, “inactive”; in that of `CN(C)CCCNc1c2ccccc2nc2ccccc12`, “inactive”. For `COC(=O)Nc1nnc(COc2ccccc2)s1`, the call was inactive. As for `CCCNc1nc2nc3ccccn3c(=O)c2cc1C(=O)NCCN1CCOCC1`, the result was inactive. Regarding `COc1ccc(-c2nc(NCCCN(C)C)c3ccccc3n2)cc1`, the molecule was classed as inactive. On to `COc1ccc(Cl)c2sc(N(CCN(C)C)C(=O)C3=COCCO3)nc12`, for which the result was inactive. Under `COc1ccc(-c2cc3nc(NCCCN(C)C)n(C)c(=O)c3s2)cc1OC` stands “inactive”.

Regarding `CCCN(CCC)c1nc(-c2ccccn2)nc2ccccc12`, the molecule was called inactive.

Source of the values: PubChem BioAssay AID651692 (Broad Institute, 2012).
